Data from PubChem BioAssay (EPA / NIEHS).
Activity calls are given as the source filed them. The calls were made as follows: active = hit-call score of the fitted dose curve at least 0.9, where 1 is the maximum; inactive = score below 0.9.

Key:
[1] = target: Bile acid receptor (Homo sapiens) (UniProt Q96RI1); assay: ATG_IR1_CIS: Attagene CIS-FACTORIAL HepG2 Assay for human Nuclear Receptor Subfamily 1 Group H Member 4 (NR1H4), IR1 submotif (AID 2282946); settings: IR1 reporter transcription, actives raise or lower the signal
Chain of Bile acid receptor (Homo sapiens) (Q96RI1 whole entry, looked up): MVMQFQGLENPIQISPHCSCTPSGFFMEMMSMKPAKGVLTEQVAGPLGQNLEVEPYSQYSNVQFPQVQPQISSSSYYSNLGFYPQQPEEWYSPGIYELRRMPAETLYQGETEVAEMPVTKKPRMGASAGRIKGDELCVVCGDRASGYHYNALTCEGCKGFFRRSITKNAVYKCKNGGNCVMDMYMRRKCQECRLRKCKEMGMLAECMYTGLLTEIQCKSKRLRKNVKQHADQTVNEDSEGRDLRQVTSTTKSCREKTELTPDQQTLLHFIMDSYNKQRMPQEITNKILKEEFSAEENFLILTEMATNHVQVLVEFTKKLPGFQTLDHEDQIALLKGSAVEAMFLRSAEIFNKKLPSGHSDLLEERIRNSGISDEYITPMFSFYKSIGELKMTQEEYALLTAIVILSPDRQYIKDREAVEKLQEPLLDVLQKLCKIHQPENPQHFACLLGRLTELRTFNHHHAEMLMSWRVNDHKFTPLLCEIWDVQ
Outline: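 Transient MRTU transfection, HepG2; 24 h dosing; RNA → RT-PCR → 6-FAM primer extension → HpaI digest → capillary electrophoresis fluorescence. Gain/loss of signal fitted relative to DMSO.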

[2] = ATG_GRE_CIS: Attagene CIS-FACTORIAL HepG2 Assay for human Glucocorticoid Response Elements (GRE) (AID 2282947); settings: HepG2 GRE cis-reporter, Attagene multiplex mRNA; actives raise or lower the signal
Outline: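 HepG2 cells transiently transfected with multiple cis-promoter reporter units measure endogenous TF activity; 24 h compound exposure. Reporter mRNA quantified by RT-PCR, FAM labelling, HpaI digestion and capillary electrophoresis; bidirectional fit vs DMSO baseline.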

[3] = ATG_ISRE_CIS: Attagene CIS-FACTORIAL HepG2 Assay for human Interferon Regulatory Factor 1 (IRF1) binding to an Interferon-Stimulated Response Element (ISRE) (AID 2282948); settings: HepG2 ISRE cis-reporter (Attagene), mRNA transcription readout; actives raise or lower the signal
Outline: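 Quantitation relies on labelled RT-PCR fragments separated by capillary electrophoresis. Human HepG2 cells bearing cis-promoter reporter constructs were treated 24 h; DMSO served as baseline for bidirectional fitting.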

[4] = ATG_M_32_CIS: Attagene CIS-FACTORIAL HepG2 Assay for M32 Transcription Factor (Internal Marker) (AID 2282949); settings: HepG2 Attagene cis-factorial M32 reporter, mRNA; actives raise or lower the signal;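 also: background control marker of the multiplexed CIS panel rather than a real target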
Outline: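 Following 24 h chemical exposure of HepG2 cells transiently expressing cis-promoter reporter constructs, reporter transcript levels were determined by RT-PCR with fluorescent labelling and capillary electrophoresis, then fitted bidirectionally against DMSO.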

[5] = ATG_M_06_CIS: Attagene CIS-FACTORIAL HepG2 Assay for M06 Transcription Factor (Internal Marker) (AID 2282950); settings: HepG2 Attagene CIS-FACTORIAL M06 internal marker reporter; actives raise or lower the signal
Outline: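 HepG2 cells transiently transfected with cis-regulated multiple reporter transcription units were exposed to chemical for 24 h; reporter mRNA was quantified by RT-PCR, 6-FAM primer labelling, HpaI digestion and capillary electrophoresis, fitted bidirectionally against DMSO.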

[6] = target: Heat shock factor protein 1 (Homo sapiens) (UniProt Q00613); assay: ATG_HSE_CIS: Attagene CIS-FACTORIAL HepG2 Assay for human Heat Shock Transcription Factor 1 (HSE) (AID 2282953); settings: HepG2 HSE cis-reporter, Attagene RNA transcription; actives raise or lower the signal
Chain of Heat shock factor protein 1 (Homo sapiens) (Q00613 whole entry, looked up): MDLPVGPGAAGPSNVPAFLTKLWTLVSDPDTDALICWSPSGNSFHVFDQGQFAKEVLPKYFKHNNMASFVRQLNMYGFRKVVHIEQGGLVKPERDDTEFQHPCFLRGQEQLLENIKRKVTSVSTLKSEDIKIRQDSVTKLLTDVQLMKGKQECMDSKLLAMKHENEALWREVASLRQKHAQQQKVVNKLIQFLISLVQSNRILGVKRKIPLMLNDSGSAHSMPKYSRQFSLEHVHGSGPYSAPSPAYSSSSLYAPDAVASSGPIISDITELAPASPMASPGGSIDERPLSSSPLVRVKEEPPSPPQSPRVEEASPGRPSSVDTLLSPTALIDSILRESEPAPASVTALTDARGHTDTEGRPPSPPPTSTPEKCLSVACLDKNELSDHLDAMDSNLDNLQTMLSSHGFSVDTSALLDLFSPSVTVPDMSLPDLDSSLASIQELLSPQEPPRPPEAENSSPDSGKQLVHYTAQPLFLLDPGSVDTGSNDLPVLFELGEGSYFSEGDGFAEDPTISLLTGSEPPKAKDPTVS
Outline: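 HepG2 cells transiently transfected with multiple reporter transcription units under cis-regulatory promoter control, measuring endogenous transcription factor activity. After 24 h chemical exposure, reporter mRNA quantified by RT-PCR, fluorescent labelling, HpaI digestion and capillary electrophoresis; bidirectional fit versus DMSO.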

[7] = ATG_PBREM_CIS: Attagene CIS-FACTORIAL HepG2 Assay for human Phenobarbital-responsive Enhancer Module (PBREM) (AID 2282955); settings: HepG2 PBREM cis-reporter, Attagene multiplexed transcription; actives raise or lower the signal
Outline: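 Reporter mRNA read by RT-PCR, 6-FAM primer extension, HpaI digestion and capillary electrophoresis. Transfected HepG2 cells, 24 h compound exposure. Gain or loss of signal fitted bidirectionally relative to DMSO baseline.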

[8] = target: Paired box protein Pax-6 (Homo sapiens) (UniProt P26367); assay: ATG_Pax6_CIS: Attagene CIS-FACTORIAL HepG2 Assay for human Paired Box 6 (PAX6) (AID 2282956); settings: HepG2 CIS-FACTORIAL PAX6 reporter transcription, RNA readout; actives raise or lower the signal
Chain of Paired box protein Pax-6 (Homo sapiens) (P26367 whole entry, looked up): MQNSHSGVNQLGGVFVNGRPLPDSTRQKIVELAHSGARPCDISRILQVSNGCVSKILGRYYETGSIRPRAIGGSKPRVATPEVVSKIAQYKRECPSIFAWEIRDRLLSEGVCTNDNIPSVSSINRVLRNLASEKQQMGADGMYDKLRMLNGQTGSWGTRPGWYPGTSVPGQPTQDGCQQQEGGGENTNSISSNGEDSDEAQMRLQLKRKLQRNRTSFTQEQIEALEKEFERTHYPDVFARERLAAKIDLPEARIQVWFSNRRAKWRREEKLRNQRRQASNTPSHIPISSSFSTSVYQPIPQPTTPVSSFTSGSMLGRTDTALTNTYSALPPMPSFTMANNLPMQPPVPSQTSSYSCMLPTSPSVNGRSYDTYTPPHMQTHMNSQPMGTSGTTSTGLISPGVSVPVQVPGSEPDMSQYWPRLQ
Outline: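 After twenty-four hours of chemical exposure, transfected HepG2 cells are harvested for RNA. Cis-promoter reporter transcripts are amplified, fluorescently labelled and sized by capillary electrophoresis, with gain and loss of signal scored against DMSO.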

[9] = ATG_RORE_CIS: Attagene CIS-FACTORIAL HepG2 Assay for human RAR-related Orphan Receptor Element (RORE) (AID 2282959); settings: HepG2 Attagene cis-factorial RORE reporter, mRNA; actives raise or lower the signal
Outline: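 Readout: fluorescent reporter mRNA by RT-PCR plus capillary electrophoresis, 24 h after dosing transfected HepG2 cells. Endogenous transcription factor activity on a cis promoter element is measured. Gain or loss of signal fitted against DMSO.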

[10] = target: Transcription factor Sp1 (Homo sapiens) (UniProt P08047); assay: ATG_Sp1_CIS: Attagene CIS-FACTORIAL HepG2 Assay for human Specificity Protein 1 (Sp1) (AID 2282961); settings: HepG2 Sp1 cis-reporter transcription, actives raise or lower the signal
Chain of Transcription factor Sp1 (Homo sapiens) (P08047 whole entry, looked up): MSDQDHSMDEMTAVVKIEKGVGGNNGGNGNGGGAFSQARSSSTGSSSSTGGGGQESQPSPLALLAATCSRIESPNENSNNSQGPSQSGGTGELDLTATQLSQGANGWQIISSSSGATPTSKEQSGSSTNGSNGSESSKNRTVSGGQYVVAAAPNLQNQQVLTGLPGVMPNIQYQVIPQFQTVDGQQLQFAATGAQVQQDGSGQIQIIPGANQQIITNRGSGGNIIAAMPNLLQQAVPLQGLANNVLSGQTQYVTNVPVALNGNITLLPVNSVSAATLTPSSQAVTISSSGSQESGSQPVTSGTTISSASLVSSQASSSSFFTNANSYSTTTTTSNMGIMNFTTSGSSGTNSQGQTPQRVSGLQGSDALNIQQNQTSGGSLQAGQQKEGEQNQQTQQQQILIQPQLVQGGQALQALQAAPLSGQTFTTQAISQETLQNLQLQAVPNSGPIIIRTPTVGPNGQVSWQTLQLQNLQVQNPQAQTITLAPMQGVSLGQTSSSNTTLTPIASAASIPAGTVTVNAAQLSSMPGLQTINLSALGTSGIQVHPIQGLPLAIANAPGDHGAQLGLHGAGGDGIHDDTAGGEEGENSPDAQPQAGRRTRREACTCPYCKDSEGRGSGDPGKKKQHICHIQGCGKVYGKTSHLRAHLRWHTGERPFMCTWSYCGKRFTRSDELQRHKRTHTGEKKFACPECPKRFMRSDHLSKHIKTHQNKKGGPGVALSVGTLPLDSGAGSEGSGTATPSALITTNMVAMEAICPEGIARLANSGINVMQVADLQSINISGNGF
Outline: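 Read-out: fluorescence of 6-FAM-labeled, HpaI-digested RT-PCR products separated by capillary electrophoresis. HepG2 cells carried transfected cis-element reporter units and were exposed to chemicals for 24 h; gain or loss of signal fitted relative to DMSO.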

[11] = ATG_SREBP_CIS: Attagene CIS-FACTORIAL HepG2 Assay for human Sterol Regulatory Element Binding (SREBP) (AID 2282962); settings: HepG2 Attagene cis-factorial SREBP reporter, mRNA; actives raise or lower the signal
Outline: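 Twenty-four hours after chemical dosing of transfected HepG2 cultures, reporter RNA was converted to cDNA, amplified, end-labelled with 6-FAM and resolved by capillary electrophoresis. Responses were fitted relative to DMSO.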

[12] = target: Signal transducer and activator of transcription 3 (Homo sapiens) (UniProt P40763); assay: ATG_STAT3_CIS: Attagene CIS-FACTORIAL HepG2 Assay for human Signal Transducer and Activator of Transcription 3 (STAT3) (AID 2282963); settings: HepG2, Attagene cis-factorial STAT3 reporter transcription; actives raise or lower the signal
Chain of Signal transducer and activator of transcription 3 (Homo sapiens) (P40763 whole entry, looked up): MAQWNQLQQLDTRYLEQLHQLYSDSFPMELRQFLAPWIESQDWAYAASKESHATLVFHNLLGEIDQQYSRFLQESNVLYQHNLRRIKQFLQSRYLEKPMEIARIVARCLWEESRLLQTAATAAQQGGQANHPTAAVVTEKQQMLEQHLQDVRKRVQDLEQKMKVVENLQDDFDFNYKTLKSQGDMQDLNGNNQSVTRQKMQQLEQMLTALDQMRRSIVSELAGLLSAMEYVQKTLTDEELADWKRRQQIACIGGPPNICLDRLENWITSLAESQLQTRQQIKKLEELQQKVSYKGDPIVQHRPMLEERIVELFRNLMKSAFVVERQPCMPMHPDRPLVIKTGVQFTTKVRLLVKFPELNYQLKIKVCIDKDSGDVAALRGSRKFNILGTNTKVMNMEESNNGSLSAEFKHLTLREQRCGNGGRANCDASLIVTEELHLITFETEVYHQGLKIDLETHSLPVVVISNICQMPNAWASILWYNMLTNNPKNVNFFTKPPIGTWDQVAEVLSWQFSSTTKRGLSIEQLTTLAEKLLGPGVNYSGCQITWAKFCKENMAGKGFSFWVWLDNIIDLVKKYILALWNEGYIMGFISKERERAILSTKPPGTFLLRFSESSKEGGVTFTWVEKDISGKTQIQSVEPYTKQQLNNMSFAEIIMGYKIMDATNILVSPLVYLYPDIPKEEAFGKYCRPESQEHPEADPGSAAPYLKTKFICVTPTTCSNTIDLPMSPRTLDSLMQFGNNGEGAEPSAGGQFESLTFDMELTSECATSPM
Outline: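 HepG2 cells transiently transfected with cis-element-driven multiple reporter transcription units; after 24 h chemical exposure, reporter mRNA measured by RT-PCR, 6-FAM primer-extension labelling, HpaI digestion and capillary electrophoresis. Bidirectional fitting versus DMSO baseline.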

[13] = target: Hypoxia-inducible factor 1-alpha (Homo sapiens) (UniProt Q16665); assay: ATG_HIF1a_CIS: Attagene CIS-FACTORIAL HepG2 Assay for human Hypoxia Inducible Factor 1 (HIF1A) (AID 2282951); settings: HepG2 Attagene cis-factorial HIF1a reporter transcription; actives raise or lower the signal
Chain of Hypoxia-inducible factor 1-alpha (Homo sapiens) (Q16665 whole entry, looked up): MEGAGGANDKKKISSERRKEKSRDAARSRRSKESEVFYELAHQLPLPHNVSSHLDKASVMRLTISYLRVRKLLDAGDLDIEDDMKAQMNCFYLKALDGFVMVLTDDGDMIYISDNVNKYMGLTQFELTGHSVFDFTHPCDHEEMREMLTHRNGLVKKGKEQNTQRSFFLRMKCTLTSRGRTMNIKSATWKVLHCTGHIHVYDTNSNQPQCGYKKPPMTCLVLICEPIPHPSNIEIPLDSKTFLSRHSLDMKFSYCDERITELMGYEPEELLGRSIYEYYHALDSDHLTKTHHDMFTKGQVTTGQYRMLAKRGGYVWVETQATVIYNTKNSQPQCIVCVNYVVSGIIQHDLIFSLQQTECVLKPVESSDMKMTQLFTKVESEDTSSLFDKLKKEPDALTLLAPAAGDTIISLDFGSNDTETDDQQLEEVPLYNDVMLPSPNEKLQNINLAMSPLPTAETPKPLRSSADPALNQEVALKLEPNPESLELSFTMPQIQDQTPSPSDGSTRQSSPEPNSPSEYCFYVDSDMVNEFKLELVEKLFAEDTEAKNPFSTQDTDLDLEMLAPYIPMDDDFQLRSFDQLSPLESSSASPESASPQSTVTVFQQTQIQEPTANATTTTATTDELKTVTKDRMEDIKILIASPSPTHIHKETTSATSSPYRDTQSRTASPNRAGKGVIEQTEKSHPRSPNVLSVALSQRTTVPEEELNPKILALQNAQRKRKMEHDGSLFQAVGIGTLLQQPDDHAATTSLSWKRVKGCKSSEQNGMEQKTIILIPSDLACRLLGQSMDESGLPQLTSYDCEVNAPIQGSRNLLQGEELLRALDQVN
Outline: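 RT-PCR/capillary electrophoresis fluorescence readout of reporter transcripts from endogenous-TF-driven cis elements in transfected HepG2 cells, 24 h exposure; activity fitted in both directions against DMSO controls.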

[14] = ATG_MRE_CIS: Attagene CIS-FACTORIAL HepG2 Assay for human Metal Responsive Element (MRE) (AID 2282954); settings: HepG2 MRE cis-reporter transcription, Attagene multiplex; actives raise or lower the signal
Outline: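 HepG2 cells transiently transfected with multiple cis-element reporter units measure endogenous MTF1-driven transcription. After 24 h compound exposure, reporter mRNA is quantified by RT-PCR with 6-FAM labelling, HpaI digestion and capillary electrophoresis; bidirectional fits versus DMSO.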

[15] = ATG_PXRE_CIS: Attagene CIS-FACTORIAL HepG2 Assay for human Pregnane X Receptor Element (PXRE) (AID 2282957); settings: HepG2 Attagene CIS-FACTORIAL PXRE reporter, mRNA; actives raise or lower the signal
Outline: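 Transiently transfected HepG2 cells were dosed and incubated for 24 h. RNA was then isolated, DNase-treated, reverse-transcribed and reporter sequences amplified. Labeled, HpaI-digested fragments were quantified by capillary electrophoresis against DMSO.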

[16] = ATG_PPRE_CIS: Attagene CIS-FACTORIAL HepG2 Assay for human Peroxisome Proliferator-activated Response Element (PPRE) (AID 2282958); settings: HepG2 PPRE cis-element reporter, Attagene transcription factor profiling; actives raise or lower the signal
Outline: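 Read-out: fluorescent reporter mRNA fragments resolved by capillary electrophoresis after RT-PCR. HepG2 cells carried transiently transfected PPRE-driven cis reporter constructs and were dosed for 24 h; gain or loss of signal fitted relative to DMSO.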

[17] = ATG_TA_CIS: Attagene CIS-FACTORIAL HepG2 Assay for human TA Basal Promoter (AID 2282964); settings: HepG2 Attagene CIS-factorial TA basal promoter reporter; actives raise or lower the signal
Outline: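 HepG2 cells transiently transfected with multiplexed cis-promoter reporter units, dosed 24 h. Reporter mRNA measured by RT-PCR, 6-FAM labelling, HpaI digestion and capillary electrophoresis; bidirectional fit versus DMSO baseline, serving as background control.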

[18] = ATG_TCF_b_cat_CIS: Attagene CIS-FACTORIAL HepG2 Assay for human T-Cell-Factor with beta-catenin (TCF/b-cat) (AID 2282965); settings: HepG2 TCF/beta-catenin cis-reporter transcription, actives raise or lower the signal
Outline: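 HepG2 cells transiently transfected with multiple cis-promoter-regulated reporter transcription units, so endogenous transcription factor activity is measured. Reporter mRNA read 24 hours after dosing by RT-PCR, fluorescent labelling and capillary electrophoresis; bidirectional fitting against DMSO.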

[19] = target: Hepatocyte nuclear factor 6 (Homo sapiens) (UniProt Q9UBC0); assay: ATG_HNF6_CIS: Attagene CIS-FACTORIAL HepG2 Assay for human Hepatocyte Nuclear Factor 6 (HNF6) (AID 2282952); settings: HepG2 Attagene cis-factorial HNF6 reporter transcription; actives raise or lower the signal
Chain of Hepatocyte nuclear factor 6 (Homo sapiens) (Q9UBC0 whole entry, looked up, the tested form may be a part): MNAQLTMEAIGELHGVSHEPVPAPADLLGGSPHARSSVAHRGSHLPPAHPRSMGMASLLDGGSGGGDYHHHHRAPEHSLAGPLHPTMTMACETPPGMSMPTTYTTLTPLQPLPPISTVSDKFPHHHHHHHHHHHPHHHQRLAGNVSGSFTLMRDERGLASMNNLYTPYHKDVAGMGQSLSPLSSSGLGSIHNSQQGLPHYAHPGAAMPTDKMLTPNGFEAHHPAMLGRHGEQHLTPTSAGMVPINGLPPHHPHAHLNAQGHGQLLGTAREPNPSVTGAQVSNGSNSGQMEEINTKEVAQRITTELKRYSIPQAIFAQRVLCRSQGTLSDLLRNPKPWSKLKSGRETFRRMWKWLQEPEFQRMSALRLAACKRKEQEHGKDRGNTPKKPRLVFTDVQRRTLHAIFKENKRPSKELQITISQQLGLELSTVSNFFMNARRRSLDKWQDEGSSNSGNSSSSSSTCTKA
Outline: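 Reporter mRNA induction or loss in HepG2 after 24 h exposure; transient cis-MRTU transfection; fragments quantified by capillary electrophoresis; bidirectional analysis, DMSO as negative control.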

[20] = ATG_Sox_CIS: Attagene CIS-FACTORIAL HepG2 Assay for human SRY-box transcription factor (SOX) (AID 2282960); settings: HepG2 Attagene cis-factorial SOX reporter, mRNA; actives raise or lower the signal
Outline: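 Read-out: fluorescent RT-PCR products of SOX1-linked reporter transcripts resolved by capillary electrophoresis, fitted bidirectionally against DMSO. Transiently transfected HepG2 cells, 24 h after chemical exposure, endogenous transcription factor activity.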

Measured: AC50

CC(C)(Oc1ccc(CCNC(=O)c2ccc(Cl)cc2)cc1)C(=O)O
inactive: [1] | [2] | [3] | [4] | [5] | [6] | [7] | [8] | [9] | [10] | [11] | [12]

CC1=CC(=O)NS(=O)(=O)O1
active: [15] 55.8 µM
inactive: [1] | [2] | [3] | [4] | [5] | [13] | [6] | [14] | [7] | [8] | [16] | [9] | [10] | [11] | [12] | [17] | [18]

CCCCNC(=O)NS(=O)(=O)c1ccc(C)cc1
inactive: [1] | [2] | [3] | [4] | [5] | [19] | [6] | [14] | [8] | [15] | [16] | [9] | [20] | [10] | [11] | [17] | [18]

Cc1ccc(Nc2ccc(O)c3c2C(=O)c2ccccc2C3=O)cc1
active: [15] 4.96 µM
inactive: [1] | [3] | [4] | [5] | [13] | [19] | [6] | [14] | [7] | [8] | [16] | [9] | [20] | [10] | [11] | [12] | [18]

O=S(=O)(O)c1ccc(O)c2ncccc12
inactive: [1] | [2] | [3] | [4] | [5] | [13] | [6] | [14] | [7] | [8] | [15] | [20] | [10] | [11] | [12] | [17] | [18]

COC(=O)C1=C(C)NC(C)=C(C(=O)OCCN(C)Cc2ccccc2)C1c1cccc([N+](=O)[O-])c1 (configuration not stated)
active: [3] 26.2 µM | [6] 54.6 µM | [14] 19.8 µM | [7] 0.238 µM | [8] 20.5 µM
inactive: [1] | [2] | [4] | [5] | [16] | [9] | [20] | [10] | [11] | [12] | [17] | [18]

O=c1[nH]nnc2ccccc12
inactive: [1] | [3] | [4] | [5] | [13] | [19] | [6] | [14] | [7] | [8] | [15] | [16] | [9] | [20] | [10] | [12] | [17] | [18]
